{"source": "PubChem BioAssay (EPA / NIEHS)", "key": {"[1]": {"test_system": "zebrafish Androgen Receptor (AR), gene 100005148", "assay": "ATG_zfAR_XSP1: Attagene TRANS-FACTORIAL Multi-Species (XSP1) HepG2 Assay for zebrafish Androgen Receptor (AR) (AID 2283771)", "summary_of_the_method": "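HepG2 cells were transiently transfected with a zebrafish AR-GAL4 reporter system and partially stimulated with 3 nM 6-alpha-fluorotestosterone. Reporter mRNA was measured after 24 h dosing by RT-PCR with capillary electrophoresis, and gain-of-signal was fitted relative to DMSO.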"}, "[2]": {"test_system": "zebrafish Estrogen Receptor (ESR2B), gene 317733", "assay": "ATG_zfER2b_XSP1: Attagene TRANS-FACTORIAL Multi-Species (XSP1) HepG2 Assay for zebrafish Estrogen Receptor (ESR2B) (AID 2283773)", "summary_of_the_method": "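HepG2 cells transiently transfected with multiple GAL4-UAS reporter units expressing chimeric zebrafish ER2b-Gal4; 24 h chemical exposure with 3 nM 6-alpha-fluorotestosterone present. Reporter mRNA measured by RT-PCR and capillary electrophoresis; gain of signal fitted versus DMSO.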"}, "[3]": {"test_system": "frog Estrogen Receptor (ESR2), gene 100174814", "assay": "ATG_frER2_XSP1: Attagene TRANS-FACTORIAL Multi-Species (XSP1) HepG2 Assay for frog Estrogen Receptor (ESR2) (AID 2283774)", "summary_of_the_method": "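HepG2 cells transiently transfected with GAL4-UAS multiplexed reporter units expressing chimeric NR-Gal4 proteins; reporter mRNA measured 24 h after dosing by RT-PCR, FAM labeling, HpaI digestion and capillary electrophoresis. Gain-of-signal relative to DMSO; 3 nM 6-alpha-fluorotestosterone present.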"}, "[4]": {"assay": "ACEA_AR_agonist_AUC_viability: ACEA Biosciences xCELLigence Real-Time Cell Analysis on Androgen Receptor Agonism for Viability (AID 2283775)", "summary_of_the_method": "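Real-time impedance tracking of 22Rv1 growth, readings every 5 min for 5 h then hourly; area-under-curve viability endpoint at 80 hours, relative to DMSO. Compounds at eight concentrations, 1:4 steps, top 100 uM, n = 2.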"}, "[5]": {"assay": "ACEA_AR_antagonist_AUC_viability: ACEA Biosciences xCELLigence Real-Time Cell Analysis on Androgen Receptor Antagonism for Viability (AID 2283776);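 also: 22Rv1 human prostate cancer cells growing on impedance electrode plates; hits lower the growth signal relative to DMSO meaning cytotoxicity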", "summary_of_the_method": "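Real-time electrical impedance tracks 22Rv1 proliferation after continuous compound exposure (top 100 uM final, 1:4 steps, 8 concentrations). The 80 h area-under-curve serves as the cytotoxicity readout relative to DMSO.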"}, "[6]": {"test_system": "frog Estrogen Receptor (ESR1), gene 398734", "assay": "ATG_frER1_XSP1: Attagene TRANS-FACTORIAL Multi-Species (XSP1) HepG2 Assay for frog Estrogen Receptor (ESR1) (AID 2283777)", "summary_of_the_method": "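Read-out: fluorescent reporter mRNA via RT-PCR, HpaI digestion and capillary electrophoresis, after 24 h chemical exposure of transiently transfected human HepG2 cells expressing exogenous NR-Gal4 chimeras. DMSO served as baseline for positive-direction fitting.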"}, "[7]": {"biological_target": "chicken Estrogen Receptor (ESR1), ESR1 (gene 396099) (UniProt P06212)", "sequence (P06212 whole entry, looked up, the tested form may be a part)": "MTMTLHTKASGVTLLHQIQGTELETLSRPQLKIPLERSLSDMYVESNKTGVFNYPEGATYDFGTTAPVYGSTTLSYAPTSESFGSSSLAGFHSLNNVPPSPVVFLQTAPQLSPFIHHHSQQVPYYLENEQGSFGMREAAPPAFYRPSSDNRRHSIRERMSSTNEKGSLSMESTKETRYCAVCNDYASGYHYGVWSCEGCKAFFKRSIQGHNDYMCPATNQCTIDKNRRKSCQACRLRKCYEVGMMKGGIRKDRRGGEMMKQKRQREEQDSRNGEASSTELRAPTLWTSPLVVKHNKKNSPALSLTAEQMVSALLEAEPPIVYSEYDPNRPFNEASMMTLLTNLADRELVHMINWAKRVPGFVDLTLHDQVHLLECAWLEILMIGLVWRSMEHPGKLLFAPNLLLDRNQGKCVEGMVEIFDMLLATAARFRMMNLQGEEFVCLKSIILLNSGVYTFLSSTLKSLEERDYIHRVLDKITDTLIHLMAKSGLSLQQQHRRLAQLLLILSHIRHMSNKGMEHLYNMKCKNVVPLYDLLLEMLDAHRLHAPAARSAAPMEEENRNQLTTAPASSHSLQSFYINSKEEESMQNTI", "assay": "ATG_chERa_XSP1: Attagene TRANS-FACTORIAL Multi-Species (XSP1) HepG2 Assay for chicken Estrogen Receptor (ESR1) (AID 2283779)", "summary_of_the_method": "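HepG2 cells transiently transfected with multiplexed GAL4-UAS reporter units expressing chimeric NR-Gal4 proteins; 3 nM 6-alpha-fluorotestosterone present. Reporter mRNA measured 24 h after dosing by RT-PCR, FAM labelling, HpaI digest and capillary electrophoresis; gain of signal versus DMSO.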"}, "[8]": {"biological_target": "zebrafish Estrogen Receptor (ESR1), esr1 (gene 259252) (UniProt P57717)", "sequence (P57717 whole entry, looked up, the tested form may be a part)": "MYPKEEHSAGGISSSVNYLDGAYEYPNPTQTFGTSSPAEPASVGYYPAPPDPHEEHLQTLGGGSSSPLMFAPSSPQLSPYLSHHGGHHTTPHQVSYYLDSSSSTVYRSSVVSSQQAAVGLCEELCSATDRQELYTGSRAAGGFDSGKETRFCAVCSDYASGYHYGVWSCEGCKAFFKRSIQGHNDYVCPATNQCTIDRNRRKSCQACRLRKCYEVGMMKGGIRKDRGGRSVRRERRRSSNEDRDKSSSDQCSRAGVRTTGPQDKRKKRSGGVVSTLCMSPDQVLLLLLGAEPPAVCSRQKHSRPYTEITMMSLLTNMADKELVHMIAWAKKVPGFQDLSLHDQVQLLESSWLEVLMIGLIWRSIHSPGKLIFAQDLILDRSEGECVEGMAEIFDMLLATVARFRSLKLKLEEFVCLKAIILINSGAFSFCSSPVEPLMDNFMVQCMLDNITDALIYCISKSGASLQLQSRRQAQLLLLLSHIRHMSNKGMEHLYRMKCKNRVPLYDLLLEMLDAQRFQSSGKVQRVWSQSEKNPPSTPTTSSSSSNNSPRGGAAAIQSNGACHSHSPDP", "assay": "ATG_zfER1_XSP1: Attagene TRANS-FACTORIAL Multi-Species (XSP1) HepG2 Assay for zebrafish Estrogen Receptor (ESR1) (AID 2283772)", "summary_of_the_method": "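Transfect HepG2 with GAL4-UAS multi-reporter constructs; treat 24 h (medium carries 3 nM 6-alpha-fluorotestosterone); extract RNA, reverse-transcribe, PCR-amplify, FAM-label, digest with HpaI; resolve by capillary electrophoresis and compare against DMSO baseline.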"}, "[9]": {"test_system": "zebrafish Estrogen Receptor (ESR2A), gene 317734", "assay": "ATG_zfER2a_XSP1: Attagene TRANS-FACTORIAL Multi-Species (XSP1) HepG2 Assay for zebrafish Estrogen Receptor (ESR2A) (AID 2283778)", "summary_of_the_method": "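HepG2 cells transiently transfected with multiplexed GAL4-UAS reporter units and chimeric NR-GAL4 receptors; 24 h compound exposure with 3 nM 6-alpha-fluorotestosterone present. Reporter mRNA quantified by RT-PCR and capillary electrophoresis, gain-of-signal fitted relative to DMSO.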"}, "[10]": {"test_system": "frog Androgen Receptor (AR), gene 399456", "assay": "ATG_frAR_XSP1: Attagene TRANS-FACTORIAL Multi-Species (XSP1) HepG2 Assay for frog Androgen Receptor (AR) (AID 2283770)"}}, "note": "Records with an inconclusive call do not appear. Calls of active or inactive are those of the source. The calls were made as follows: active = hit-call score of the fitted dose curve at least 0.9, where 1 is the maximum; inconclusive = response in the unintended direction; inactive = score below 0.9.", "data": [{"compound": "CCCCC(CC)COC(=O)c1ccccc1C(=O)OCC(CC)CCCC", "note": "(stereo not given)", "values": [{"measurement": "outcome", "setting": "[1]", "result": "inactive"}, {"measurement": "AC50", "setting": "[2]", "result": "16.1 µM (active)"}, {"measurement": "outcome", "setting": "[3]", "result": "inactive"}, {"measurement": "AC50", "setting": "[4]", "result": "50 µM (active)"}, {"measurement": "AC50", "setting": "[5]", "result": "61.8 µM (active)"}, {"measurement": "outcome", "setting": "[6]", "result": "inactive"}, {"measurement": "outcome", "setting": "[7]", "result": "inactive"}]}, {"compound": "CCOc1cc(Oc2ccc(C(F)(F)F)cc2Cl)ccc1[N+](=O)[O-]", "values": [{"measurement": "AC50", "setting": "[4]", "result": "22.8 µM (active)"}, {"measurement": "AC50", "setting": "[5]", "result": "12.9 µM (active)"}]}, {"compound": "CC(C)C1(C)N=C(c2nc3ccccc3cc2C(=O)O)NC1=O", "note": "(stereo not given)", "values": [{"measurement": "outcome", "setting": "[5]", "result": "inactive"}]}, {"compound": "Fc1ccc(Oc2ccnc3cc(Cl)cc(Cl)c23)cc1", "values": [{"measurement": "AC50", "setting": "[4]", "result": "76.3 µM (active)"}, {"measurement": "AC50", "setting": "[5]", "result": "60 µM (active)"}]}, {"compound": "COc1cnc(OC)n2nc(NS(=O)(=O)c3c(OCC(F)F)cccc3C(F)(F)F)nc12", "values": [{"measurement": "outcome", "setting": "[4]", "result": "inactive"}, {"measurement": "outcome", "setting": "[5]", "result": "inactive"}]}, {"compound": "CC(Oc1ccc(Cl)cc1Cl)C(=O)O", "note": "(stereo not given)", "values": [{"measurement": "outcome", "setting": "[4]", "result": "inactive"}, {"measurement": "outcome", "setting": "[5]", "result": "inactive"}]}, {"compound": "CCON=C(CC)C1=C(O)CC(c2c(C)cc(C)cc2C)CC1=O", "note": "(stereo not given)", "values": [{"measurement": "outcome", "setting": "[4]", "result": "inactive"}, {"measurement": "outcome", "setting": "[5]", "result": "inactive"}]}, {"compound": "Cc1ccc(-c2c(Cl)nc(C#N)n2S(=O)(=O)N(C)C)cc1", "values": [{"measurement": "AC50", "setting": "[4]", "result": "19.2 µM (active)"}, {"measurement": "AC50", "setting": "[5]", "result": "16.1 µM (active)"}]}, {"compound": "CCCCNC(=O)OCC#CI", "values": [{"measurement": "outcome", "setting": "[8]", "result": "inactive"}, {"measurement": "outcome", "setting": "[2]", "result": "inactive"}, {"measurement": "AC50", "setting": "[4]", "result": "11.6 µM (active)"}, {"measurement": "AC50", "setting": "[5]", "result": "13.9 µM (active)"}, {"measurement": "outcome", "setting": "[9]", "result": "inactive"}]}, {"compound": "C#CCOS(=O)OC1CCCCC1Oc1ccc(C(C)(C)C)cc1", "note": "(stereo not given)", "values": [{"measurement": "AC50", "setting": "[10]", "result": "2.11 µM (active)"}, {"measurement": "AC50", "setting": "[8]", "result": "166 µM (active)"}, {"measurement": "AC50", "setting": "[2]", "result": "80.1 µM (active)"}, {"measurement": "AC50", "setting": "[3]", "result": "25.8 µM (active)"}, {"measurement": "AC50", "setting": "[4]", "result": "44.7 µM (active)"}, {"measurement": "AC50", "setting": "[5]", "result": "21.7 µM (active)"}, {"measurement": "outcome", "setting": "[6]", "result": "inactive"}, {"measurement": "AC50", "setting": "[7]", "result": "26.8 µM (active)"}]}, {"compound": "COC(=O)C(C)Oc1ccc(Oc2ccc(Cl)cc2Cl)cc1", "note": "(stereo not given)", "values": [{"measurement": "AC50", "setting": "[4]", "result": "50 µM (active)"}, {"measurement": "AC50", "setting": "[5]", "result": "50 µM (active)"}]}, {"compound": "CCNc1nc(Cl)nc(NC(C)C)n1", "values": [{"measurement": "outcome", "setting": "[4]", "result": "inactive"}, {"measurement": "outcome", "setting": "[5]", "result": "inactive"}]}, {"compound": "N#Cc1cc(Br)c(O)c(Br)c1", "values": [{"measurement": "AC50", "setting": "[4]", "result": "59.6 µM (active)"}, {"measurement": "AC50", "setting": "[5]", "result": "52.1 µM (active)"}]}, {"compound": "CCNc1nc(Cl)nc(NCC)n1", "values": [{"measurement": "outcome", "setting": "[4]", "result": "inactive"}, {"measurement": "outcome", "setting": "[5]", "result": "inactive"}]}, {"compound": "COC(=O)c1ccccc1C(=O)OC", "values": [{"measurement": "outcome", "setting": "[5]", "result": "inactive"}]}, {"compound": "Cc1cc(Cl)ccc1OCC(=O)O", "values": [{"measurement": "outcome", "setting": "[4]", "result": "inactive"}, {"measurement": "outcome", "setting": "[5]", "result": "inactive"}]}, {"compound": "CS/C(C)=N/OC(=O)N(C)SN(C)C(=O)O/N=C(\\C)SC", "values": [{"measurement": "AC50", "setting": "[4]", "result": "79.6 µM (active)"}, {"measurement": "AC50", "setting": "[5]", "result": "77.9 µM (active)"}]}, {"compound": "OC(c1ccc(Cl)cc1)(c1cncnc1)c1ccccc1Cl", "note": "(stereo not given)", "values": [{"measurement": "outcome", "setting": "[1]", "result": "inactive"}, {"measurement": "AC50", "setting": "[8]", "result": "26.4 µM (active)"}, {"measurement": "AC50", "setting": "[2]", "result": "8.4 µM (active)"}, {"measurement": "AC50", "setting": "[3]", "result": "4.32 µM (active)"}, {"measurement": "AC50", "setting": "[4]", "result": "72 µM (active)"}, {"measurement": "AC50", "setting": "[5]", "result": "67.8 µM (active)"}, {"measurement": "AC50", "setting": "[9]", "result": "4.49 µM (active)"}, {"measurement": "AC50", "setting": "[7]", "result": "2.36 µM (active)"}]}, {"compound": "CNC(=O)ON=CC(C)(C)SC", "values": [{"measurement": "outcome", "setting": "[5]", "result": "inactive"}]}]}
